Legend:
Test in all cases: DAPPL (digital affinity profiling via proximity ligation, sequencing); 10 mM Tris-HCl pH 7.5, 50 mM NaCl, 1 mM DTT, 4% glycerol, room temperature, 30 min; GST-TFs on glutathione beads, 16-mer random dsDNA library, 0.1% formaldehyde crosslink after washing; high values mean tight binding
Settings in all cases: protein: recombinant; tags: N-terminal GST; dsDNA, one strand shown
[1] = biological target: T1, FLI1 (Homo sapiens, UniProt Q01543 1-452)
T1 sequence: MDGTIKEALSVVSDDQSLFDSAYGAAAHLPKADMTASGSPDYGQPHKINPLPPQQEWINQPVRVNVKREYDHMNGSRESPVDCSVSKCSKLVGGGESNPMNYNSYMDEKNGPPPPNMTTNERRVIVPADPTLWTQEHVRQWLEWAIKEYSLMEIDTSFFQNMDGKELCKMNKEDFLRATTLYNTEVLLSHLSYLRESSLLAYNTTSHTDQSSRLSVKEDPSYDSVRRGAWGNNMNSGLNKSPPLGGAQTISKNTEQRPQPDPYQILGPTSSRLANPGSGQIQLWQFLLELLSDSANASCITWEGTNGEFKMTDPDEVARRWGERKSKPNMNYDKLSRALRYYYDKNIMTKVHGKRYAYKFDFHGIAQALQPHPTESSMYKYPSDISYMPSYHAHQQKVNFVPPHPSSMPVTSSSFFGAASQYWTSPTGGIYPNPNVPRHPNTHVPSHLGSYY
How it was run: (§1)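 Each value of binding signal is a hexamer's read frequency for a factor divided by the same hexamer's frequency in the tag-only sample. Barcoded, bead-captured GST fusions of human transcription factors made in yeast were pooled with that sample and incubated with 200 nmole of a random double-stranded 16-mer DNA library in Tris/NaCl/DTT/glycerol buffer at room temperature for 30 min. Washing, 0.1% formaldehyde crosslinking, proximity ligation, PCR and Illumina NextSeq500 sequencing followed.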

[2] = biological target: T2, ELK1 (Homo sapiens, UniProt P19419 1-428)
T2 sequence: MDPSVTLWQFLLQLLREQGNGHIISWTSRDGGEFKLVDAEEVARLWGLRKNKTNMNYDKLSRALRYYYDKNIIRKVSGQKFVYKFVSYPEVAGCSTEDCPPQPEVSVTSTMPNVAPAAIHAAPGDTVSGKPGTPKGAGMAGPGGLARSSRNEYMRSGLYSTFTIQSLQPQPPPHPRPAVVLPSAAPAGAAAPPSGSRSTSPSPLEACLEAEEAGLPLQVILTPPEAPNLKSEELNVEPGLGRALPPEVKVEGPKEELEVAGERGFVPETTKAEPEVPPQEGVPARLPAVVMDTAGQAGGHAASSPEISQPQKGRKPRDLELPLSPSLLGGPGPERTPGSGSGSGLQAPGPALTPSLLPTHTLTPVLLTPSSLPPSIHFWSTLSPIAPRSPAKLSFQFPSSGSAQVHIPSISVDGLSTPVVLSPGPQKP
How it was run: as §1

[3] = biological target: T3, GABPA (Homo sapiens, UniProt Q06546 1-454)
T3 sequence: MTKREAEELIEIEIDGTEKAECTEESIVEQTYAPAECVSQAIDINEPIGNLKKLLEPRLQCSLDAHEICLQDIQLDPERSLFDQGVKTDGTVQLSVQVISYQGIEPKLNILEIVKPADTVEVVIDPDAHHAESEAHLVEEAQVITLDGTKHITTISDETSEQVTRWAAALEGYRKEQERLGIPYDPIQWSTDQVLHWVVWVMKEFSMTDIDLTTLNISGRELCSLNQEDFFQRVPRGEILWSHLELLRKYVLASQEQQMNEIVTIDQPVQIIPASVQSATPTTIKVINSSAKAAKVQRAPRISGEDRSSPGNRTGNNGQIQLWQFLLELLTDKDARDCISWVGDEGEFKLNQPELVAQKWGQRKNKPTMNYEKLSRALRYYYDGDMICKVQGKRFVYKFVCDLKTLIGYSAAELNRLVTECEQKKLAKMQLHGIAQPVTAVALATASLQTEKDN
How it was run: as §1

[4] = biological target: T4, ERG (Homo sapiens, UniProt P11308 1-479)
T4 sequence: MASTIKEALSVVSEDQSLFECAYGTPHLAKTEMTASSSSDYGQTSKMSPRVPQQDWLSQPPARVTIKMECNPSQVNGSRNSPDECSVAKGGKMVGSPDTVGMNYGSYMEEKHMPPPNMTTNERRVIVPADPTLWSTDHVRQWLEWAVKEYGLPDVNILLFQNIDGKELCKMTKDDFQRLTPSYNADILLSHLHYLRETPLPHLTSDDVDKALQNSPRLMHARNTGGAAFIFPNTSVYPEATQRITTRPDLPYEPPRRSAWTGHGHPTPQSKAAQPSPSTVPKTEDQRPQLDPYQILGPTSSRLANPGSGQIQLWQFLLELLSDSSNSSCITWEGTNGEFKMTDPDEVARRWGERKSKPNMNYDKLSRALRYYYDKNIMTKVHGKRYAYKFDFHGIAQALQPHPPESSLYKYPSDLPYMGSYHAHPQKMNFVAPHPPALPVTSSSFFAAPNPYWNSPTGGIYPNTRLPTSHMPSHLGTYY
How it was run: as §1

[5] = biological target: ELF1 (Homo sapiens, UniProt P32519 1-619)
Sequence of ELF1 (P32519 whole entry): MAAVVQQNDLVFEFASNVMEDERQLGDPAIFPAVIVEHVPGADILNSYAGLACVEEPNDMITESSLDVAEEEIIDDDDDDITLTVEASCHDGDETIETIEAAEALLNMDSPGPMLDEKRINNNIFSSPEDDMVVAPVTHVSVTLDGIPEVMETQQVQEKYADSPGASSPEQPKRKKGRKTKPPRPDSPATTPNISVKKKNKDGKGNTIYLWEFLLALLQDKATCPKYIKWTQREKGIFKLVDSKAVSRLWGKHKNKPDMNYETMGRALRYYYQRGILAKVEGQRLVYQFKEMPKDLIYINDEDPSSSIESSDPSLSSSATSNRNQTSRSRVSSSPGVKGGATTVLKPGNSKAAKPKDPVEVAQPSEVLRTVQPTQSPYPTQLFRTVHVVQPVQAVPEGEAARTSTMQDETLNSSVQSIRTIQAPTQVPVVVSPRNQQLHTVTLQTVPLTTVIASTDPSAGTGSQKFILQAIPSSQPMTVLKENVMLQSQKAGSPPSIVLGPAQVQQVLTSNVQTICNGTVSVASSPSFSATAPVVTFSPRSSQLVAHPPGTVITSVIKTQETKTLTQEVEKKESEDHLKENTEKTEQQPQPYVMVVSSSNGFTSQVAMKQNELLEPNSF
How it was run: as §1

[6] = biological target: T5, EHF (Homo sapiens, UniProt Q9NZC4 1-300)
T5 sequence: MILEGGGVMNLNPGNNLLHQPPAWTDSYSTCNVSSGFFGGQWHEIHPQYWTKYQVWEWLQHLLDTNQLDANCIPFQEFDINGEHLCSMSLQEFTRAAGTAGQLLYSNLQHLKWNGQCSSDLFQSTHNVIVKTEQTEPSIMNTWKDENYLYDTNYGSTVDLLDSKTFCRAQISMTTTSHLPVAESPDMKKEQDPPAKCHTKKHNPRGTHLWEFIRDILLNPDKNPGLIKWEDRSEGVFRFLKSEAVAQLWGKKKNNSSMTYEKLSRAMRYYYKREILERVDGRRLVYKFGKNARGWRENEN
How it was run: as §1

[7] = biological target: SPI1 (Homo sapiens, UniProt P17947 1-270)
How it was run: as §1

[8] = biological target: SPIB (Homo sapiens, UniProt Q01892 1-262)
Sequence of SPIB (Q01892 whole entry): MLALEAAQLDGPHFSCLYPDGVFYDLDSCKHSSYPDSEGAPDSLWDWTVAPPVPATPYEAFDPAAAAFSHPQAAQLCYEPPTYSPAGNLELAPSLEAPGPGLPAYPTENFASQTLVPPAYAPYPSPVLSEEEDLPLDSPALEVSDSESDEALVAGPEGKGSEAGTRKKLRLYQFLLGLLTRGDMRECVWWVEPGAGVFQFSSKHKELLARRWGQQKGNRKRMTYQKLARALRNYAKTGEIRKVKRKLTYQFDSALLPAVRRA
How it was run: as §1

[9] = biological target: T6, ELK3 (Homo sapiens, UniProt P41970 1-407)
T6 sequence: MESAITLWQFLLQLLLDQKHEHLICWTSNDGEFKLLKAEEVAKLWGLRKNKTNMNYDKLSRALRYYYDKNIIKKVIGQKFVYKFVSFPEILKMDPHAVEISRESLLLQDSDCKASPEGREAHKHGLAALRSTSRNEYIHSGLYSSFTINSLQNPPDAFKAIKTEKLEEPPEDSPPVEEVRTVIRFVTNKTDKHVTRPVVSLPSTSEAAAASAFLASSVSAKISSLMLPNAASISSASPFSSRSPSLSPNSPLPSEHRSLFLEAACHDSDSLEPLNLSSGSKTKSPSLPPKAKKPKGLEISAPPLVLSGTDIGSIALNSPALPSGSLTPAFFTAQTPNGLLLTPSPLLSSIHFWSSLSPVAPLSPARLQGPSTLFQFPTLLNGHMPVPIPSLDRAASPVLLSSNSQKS
How it was run: as §1

[10] = biological target: SPI1 (Homo sapiens, UniProt P17947 1-270); remark: listed apart in the source
How it was run: as §1

Sequence	binding signal [1]	binding signal [2]	binding signal [3]	binding signal [4]	binding signal [5]	binding signal [6]	binding signal [7]	binding signal [8]	binding signal [9]	binding signal [10]
CACTTC	3.41 fold enrichment (6-mer frequency, TF over GST control)	3.77 fold enrichment (6-mer frequency, TF over GST control)	3.25 fold enrichment (6-mer frequency, TF over GST control)	4.19 fold enrichment (6-mer frequency, TF over GST control)	3.41 fold enrichment (6-mer frequency, TF over GST control)	3.63 fold enrichment (6-mer frequency, TF over GST control)	5.56 fold enrichment (6-mer frequency, TF over GST control)	3.54 fold enrichment (6-mer frequency, TF over GST control)	3.97 fold enrichment (6-mer frequency, TF over GST control)	–
TGCGCA	1.17 fold enrichment (6-mer frequency, TF over GST control)	1.07 fold enrichment (6-mer frequency, TF over GST control)	1.07 fold enrichment (6-mer frequency, TF over GST control)	1.07 fold enrichment (6-mer frequency, TF over GST control)	1.14 fold enrichment (6-mer frequency, TF over GST control)	1.16 fold enrichment (6-mer frequency, TF over GST control)	–	1.02 fold enrichment (6-mer frequency, TF over GST control)	–	1.08 fold enrichment (6-mer frequency, TF over GST control)
GCTGAA	1.14 fold enrichment (6-mer frequency, TF over GST control)	1.09 fold enrichment (6-mer frequency, TF over GST control)	1.14 fold enrichment (6-mer frequency, TF over GST control)	1.03 fold enrichment (6-mer frequency, TF over GST control)	1.16 fold enrichment (6-mer frequency, TF over GST control)	1.1 fold enrichment (6-mer frequency, TF over GST control)	–	1.11 fold enrichment (6-mer frequency, TF over GST control)	–	1.06 fold enrichment (6-mer frequency, TF over GST control)
TTAGCG	1.05 fold enrichment (6-mer frequency, TF over GST control)	1.04 fold enrichment (6-mer frequency, TF over GST control)	1.03 fold enrichment (6-mer frequency, TF over GST control)	1.05 fold enrichment (6-mer frequency, TF over GST control)	1.09 fold enrichment (6-mer frequency, TF over GST control)	1.06 fold enrichment (6-mer frequency, TF over GST control)	–	1.13 fold enrichment (6-mer frequency, TF over GST control)	–	1 fold enrichment (6-mer frequency, TF over GST control)
CGGAAG	2.85 fold enrichment (6-mer frequency, TF over GST control)	3.3 fold enrichment (6-mer frequency, TF over GST control)	2.61 fold enrichment (6-mer frequency, TF over GST control)	3.44 fold enrichment (6-mer frequency, TF over GST control)	2.8 fold enrichment (6-mer frequency, TF over GST control)	3.07 fold enrichment (6-mer frequency, TF over GST control)	3.49 fold enrichment (6-mer frequency, TF over GST control)	3.01 fold enrichment (6-mer frequency, TF over GST control)	3.41 fold enrichment (6-mer frequency, TF over GST control)	–
TAGCTG	1.29 fold enrichment (6-mer frequency, TF over GST control)	1.19 fold enrichment (6-mer frequency, TF over GST control)	1.21 fold enrichment (6-mer frequency, TF over GST control)	1.11 fold enrichment (6-mer frequency, TF over GST control)	1.24 fold enrichment (6-mer frequency, TF over GST control)	1.31 fold enrichment (6-mer frequency, TF over GST control)	–	1.3 fold enrichment (6-mer frequency, TF over GST control)	–	1.22 fold enrichment (6-mer frequency, TF over GST control)
TAGTCT	1.09 fold enrichment (6-mer frequency, TF over GST control)	1.07 fold enrichment (6-mer frequency, TF over GST control)	1.21 fold enrichment (6-mer frequency, TF over GST control)	1.08 fold enrichment (6-mer frequency, TF over GST control)	1.07 fold enrichment (6-mer frequency, TF over GST control)	1.05 fold enrichment (6-mer frequency, TF over GST control)	–	–	–	1.07 fold enrichment (6-mer frequency, TF over GST control)
TTGAGG	1.23 fold enrichment (6-mer frequency, TF over GST control)	1.09 fold enrichment (6-mer frequency, TF over GST control)	1.16 fold enrichment (6-mer frequency, TF over GST control)	1.06 fold enrichment (6-mer frequency, TF over GST control)	1.08 fold enrichment (6-mer frequency, TF over GST control)	1.11 fold enrichment (6-mer frequency, TF over GST control)	–	–	–	1.27 fold enrichment (6-mer frequency, TF over GST control)
